# What was measured:
# [1] = molecular target: Protein kinase C gamma type (Homo sapiens) (UniProt P05129); settings: at 1 µM;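 note: each value is an averaged percent inhibition of the enzyme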
# [2] = molecular target: T1, Protein kinase C iota type (Homo sapiens) (UniProt P41743); settings: at 0.1 µM
# T1 sequence (whole entry): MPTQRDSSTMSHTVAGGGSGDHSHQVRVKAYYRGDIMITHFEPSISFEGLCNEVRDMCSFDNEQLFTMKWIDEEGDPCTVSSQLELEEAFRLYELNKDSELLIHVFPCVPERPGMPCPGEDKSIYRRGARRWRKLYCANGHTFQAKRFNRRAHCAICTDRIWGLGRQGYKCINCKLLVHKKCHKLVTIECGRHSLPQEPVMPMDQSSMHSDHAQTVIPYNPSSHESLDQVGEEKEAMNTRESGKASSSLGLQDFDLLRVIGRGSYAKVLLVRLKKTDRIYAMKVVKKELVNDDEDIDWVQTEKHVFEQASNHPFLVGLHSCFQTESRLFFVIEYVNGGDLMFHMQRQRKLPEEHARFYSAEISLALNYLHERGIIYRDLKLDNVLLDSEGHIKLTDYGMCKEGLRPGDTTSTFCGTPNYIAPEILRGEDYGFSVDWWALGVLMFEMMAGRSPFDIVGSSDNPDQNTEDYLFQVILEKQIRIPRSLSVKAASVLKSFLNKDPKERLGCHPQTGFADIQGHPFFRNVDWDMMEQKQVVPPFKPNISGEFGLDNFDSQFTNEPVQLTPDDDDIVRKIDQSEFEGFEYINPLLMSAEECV
# [3] = molecular target: T1, Protein kinase C iota type (Homo sapiens); settings: at 1 µM
# [4] = molecular target: Protein kinase C theta type (Homo sapiens) (UniProt Q04759); settings: at 0.1 µM
# [5] = molecular target: Protein kinase C theta type (Homo sapiens) (UniProt Q04759); settings: at 1 µM
# [6] = molecular target: Protein kinase C beta type (Homo sapiens) (UniProt P05771); settings: at 0.1 µM
# [7] = molecular target: Protein kinase C beta type (Homo sapiens) (UniProt P05771); settings: at 1 µM
# [8] = molecular target: T2, Serine/threonine-protein kinase D1 (Homo sapiens) (UniProt Q15139); settings: at 0.1 µM
# T2 sequence (whole entry): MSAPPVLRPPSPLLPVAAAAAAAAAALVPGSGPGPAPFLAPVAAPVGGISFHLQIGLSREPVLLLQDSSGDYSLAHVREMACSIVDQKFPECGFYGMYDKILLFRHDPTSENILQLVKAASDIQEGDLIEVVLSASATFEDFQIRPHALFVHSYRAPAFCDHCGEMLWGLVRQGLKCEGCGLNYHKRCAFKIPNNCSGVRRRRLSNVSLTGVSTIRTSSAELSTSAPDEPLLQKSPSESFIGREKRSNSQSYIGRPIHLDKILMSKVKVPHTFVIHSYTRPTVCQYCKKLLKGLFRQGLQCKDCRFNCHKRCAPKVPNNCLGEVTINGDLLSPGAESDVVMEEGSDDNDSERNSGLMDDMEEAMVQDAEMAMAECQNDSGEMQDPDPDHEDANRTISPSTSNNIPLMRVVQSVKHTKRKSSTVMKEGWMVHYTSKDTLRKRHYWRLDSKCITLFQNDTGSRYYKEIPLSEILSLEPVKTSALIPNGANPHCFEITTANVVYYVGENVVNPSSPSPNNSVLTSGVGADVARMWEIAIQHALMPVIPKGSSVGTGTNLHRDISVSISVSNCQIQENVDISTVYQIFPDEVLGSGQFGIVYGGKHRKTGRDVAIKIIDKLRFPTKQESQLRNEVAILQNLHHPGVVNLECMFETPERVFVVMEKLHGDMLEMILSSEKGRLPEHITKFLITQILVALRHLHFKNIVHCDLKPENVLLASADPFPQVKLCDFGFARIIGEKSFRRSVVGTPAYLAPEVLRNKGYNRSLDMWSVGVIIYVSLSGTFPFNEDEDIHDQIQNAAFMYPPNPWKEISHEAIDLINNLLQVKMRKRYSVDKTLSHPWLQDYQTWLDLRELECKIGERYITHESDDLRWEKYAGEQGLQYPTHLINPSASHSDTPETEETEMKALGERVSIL
# [9] = molecular target: T2, Serine/threonine-protein kinase D1 (Homo sapiens); settings: at 1 µM
# [10] = molecular target: T3, Serine/threonine-protein kinase D2 (Homo sapiens) (UniProt Q9BZL6); settings: at 0.1 µM
# T3 sequence (whole entry): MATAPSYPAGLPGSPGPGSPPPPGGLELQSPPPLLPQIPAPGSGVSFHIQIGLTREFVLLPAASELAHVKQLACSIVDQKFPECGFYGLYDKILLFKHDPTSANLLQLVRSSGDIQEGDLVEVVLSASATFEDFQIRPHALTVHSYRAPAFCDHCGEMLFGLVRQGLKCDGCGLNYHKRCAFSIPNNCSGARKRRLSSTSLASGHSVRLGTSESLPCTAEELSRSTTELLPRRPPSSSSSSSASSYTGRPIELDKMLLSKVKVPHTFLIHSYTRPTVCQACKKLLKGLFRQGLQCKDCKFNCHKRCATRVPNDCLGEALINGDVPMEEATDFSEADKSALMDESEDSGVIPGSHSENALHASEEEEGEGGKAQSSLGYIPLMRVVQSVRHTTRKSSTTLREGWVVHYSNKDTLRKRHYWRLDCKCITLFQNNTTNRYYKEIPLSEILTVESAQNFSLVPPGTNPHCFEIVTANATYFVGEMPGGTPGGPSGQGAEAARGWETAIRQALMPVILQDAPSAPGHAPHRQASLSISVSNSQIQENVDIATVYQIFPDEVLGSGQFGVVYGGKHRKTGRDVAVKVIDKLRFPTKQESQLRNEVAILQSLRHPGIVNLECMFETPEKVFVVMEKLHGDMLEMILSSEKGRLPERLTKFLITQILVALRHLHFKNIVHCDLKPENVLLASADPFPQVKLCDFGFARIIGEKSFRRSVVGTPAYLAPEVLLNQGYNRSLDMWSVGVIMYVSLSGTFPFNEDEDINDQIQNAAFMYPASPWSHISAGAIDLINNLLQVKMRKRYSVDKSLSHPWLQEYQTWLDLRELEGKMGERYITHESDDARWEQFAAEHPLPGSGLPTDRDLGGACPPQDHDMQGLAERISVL
# [11] = molecular target: T3, Serine/threonine-protein kinase D2 (Homo sapiens); settings: at 1 µM
# [12] = molecular target: T4, Serine/threonine-protein kinase D3 (Homo sapiens) (UniProt O94806); settings: at 0.1 µM
# T4 sequence (whole entry): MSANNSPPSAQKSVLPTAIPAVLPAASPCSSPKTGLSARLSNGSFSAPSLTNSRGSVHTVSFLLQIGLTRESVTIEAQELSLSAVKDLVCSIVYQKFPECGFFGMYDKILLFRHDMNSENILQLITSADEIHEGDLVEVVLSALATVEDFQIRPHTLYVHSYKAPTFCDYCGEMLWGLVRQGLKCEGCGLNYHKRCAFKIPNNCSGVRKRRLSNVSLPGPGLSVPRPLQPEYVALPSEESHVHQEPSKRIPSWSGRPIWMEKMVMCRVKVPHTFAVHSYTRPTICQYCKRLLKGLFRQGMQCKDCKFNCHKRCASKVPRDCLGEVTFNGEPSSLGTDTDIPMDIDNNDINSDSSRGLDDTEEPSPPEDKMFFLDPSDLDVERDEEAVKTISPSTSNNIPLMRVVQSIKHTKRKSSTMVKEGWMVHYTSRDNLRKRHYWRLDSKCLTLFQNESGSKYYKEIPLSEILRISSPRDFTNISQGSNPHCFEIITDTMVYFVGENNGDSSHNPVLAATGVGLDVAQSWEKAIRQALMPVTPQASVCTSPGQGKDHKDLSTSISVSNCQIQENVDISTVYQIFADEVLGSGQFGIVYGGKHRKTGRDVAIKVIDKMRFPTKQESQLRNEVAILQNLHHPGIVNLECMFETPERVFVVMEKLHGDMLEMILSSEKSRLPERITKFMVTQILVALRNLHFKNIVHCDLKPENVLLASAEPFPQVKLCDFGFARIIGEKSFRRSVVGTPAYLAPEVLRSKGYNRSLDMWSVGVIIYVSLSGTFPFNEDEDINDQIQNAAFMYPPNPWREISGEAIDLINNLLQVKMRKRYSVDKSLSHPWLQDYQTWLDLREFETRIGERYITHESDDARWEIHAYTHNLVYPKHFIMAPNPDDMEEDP
# [13] = molecular target: T4, Serine/threonine-protein kinase D3 (Homo sapiens); settings: at 1 µM
# [14] = molecular target: T5, cGMP-dependent protein kinase 1 (Homo sapiens) (UniProt Q13976); settings: at 0.1 µM
# T5 sequence (whole entry): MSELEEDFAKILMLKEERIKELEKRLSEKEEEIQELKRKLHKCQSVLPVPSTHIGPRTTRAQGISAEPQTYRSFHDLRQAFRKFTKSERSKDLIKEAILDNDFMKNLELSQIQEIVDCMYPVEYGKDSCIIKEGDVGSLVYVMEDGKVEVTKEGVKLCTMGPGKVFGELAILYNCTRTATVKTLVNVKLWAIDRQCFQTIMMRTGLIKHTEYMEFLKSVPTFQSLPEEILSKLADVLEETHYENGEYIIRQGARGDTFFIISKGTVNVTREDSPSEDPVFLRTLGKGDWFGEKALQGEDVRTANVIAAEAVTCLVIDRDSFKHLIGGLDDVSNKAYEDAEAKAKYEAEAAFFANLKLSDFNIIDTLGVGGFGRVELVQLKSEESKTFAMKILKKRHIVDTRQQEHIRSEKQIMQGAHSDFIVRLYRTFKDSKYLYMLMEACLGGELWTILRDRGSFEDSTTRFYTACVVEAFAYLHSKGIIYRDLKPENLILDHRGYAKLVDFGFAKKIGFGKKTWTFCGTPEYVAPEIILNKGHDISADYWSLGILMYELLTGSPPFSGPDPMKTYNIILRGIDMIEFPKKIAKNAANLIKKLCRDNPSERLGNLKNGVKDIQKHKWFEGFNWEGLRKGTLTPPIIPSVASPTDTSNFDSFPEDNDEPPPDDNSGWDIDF
# [15] = molecular target: T5, cGMP-dependent protein kinase 1 (Homo sapiens); settings: at 1 µM
# [16] = molecular target: T6, cGMP-dependent protein kinase 2 (Homo sapiens) (UniProt Q13237); settings: at 0.1 µM
# T6 sequence (whole entry): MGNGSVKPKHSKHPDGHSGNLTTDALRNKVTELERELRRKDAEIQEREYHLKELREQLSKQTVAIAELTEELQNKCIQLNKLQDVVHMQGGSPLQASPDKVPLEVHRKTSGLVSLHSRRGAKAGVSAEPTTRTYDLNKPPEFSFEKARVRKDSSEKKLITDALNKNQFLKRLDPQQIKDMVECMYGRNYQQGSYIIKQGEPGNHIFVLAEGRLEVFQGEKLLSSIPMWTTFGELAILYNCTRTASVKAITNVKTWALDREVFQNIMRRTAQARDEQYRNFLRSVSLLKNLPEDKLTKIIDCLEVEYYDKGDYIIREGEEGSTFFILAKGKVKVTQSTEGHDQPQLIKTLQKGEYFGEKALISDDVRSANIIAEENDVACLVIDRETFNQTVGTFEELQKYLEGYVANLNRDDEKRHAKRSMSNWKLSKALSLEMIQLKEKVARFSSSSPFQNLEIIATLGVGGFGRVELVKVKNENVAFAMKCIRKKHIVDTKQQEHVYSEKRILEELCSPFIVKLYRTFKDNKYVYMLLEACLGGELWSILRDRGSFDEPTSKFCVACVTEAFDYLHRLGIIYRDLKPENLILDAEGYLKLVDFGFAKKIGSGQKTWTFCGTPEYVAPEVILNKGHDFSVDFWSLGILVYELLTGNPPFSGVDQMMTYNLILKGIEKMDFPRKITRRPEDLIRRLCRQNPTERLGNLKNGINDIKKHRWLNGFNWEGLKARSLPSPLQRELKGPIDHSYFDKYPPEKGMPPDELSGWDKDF
# [17] = molecular target: T6, cGMP-dependent protein kinase 2 (Homo sapiens); settings: at 1 µM
# [18] = molecular target: T7, cAMP-dependent protein kinase catalytic subunit PRKX (Homo sapiens) (UniProt P51817); settings: at 0.1 µM
# T7 sequence (whole entry): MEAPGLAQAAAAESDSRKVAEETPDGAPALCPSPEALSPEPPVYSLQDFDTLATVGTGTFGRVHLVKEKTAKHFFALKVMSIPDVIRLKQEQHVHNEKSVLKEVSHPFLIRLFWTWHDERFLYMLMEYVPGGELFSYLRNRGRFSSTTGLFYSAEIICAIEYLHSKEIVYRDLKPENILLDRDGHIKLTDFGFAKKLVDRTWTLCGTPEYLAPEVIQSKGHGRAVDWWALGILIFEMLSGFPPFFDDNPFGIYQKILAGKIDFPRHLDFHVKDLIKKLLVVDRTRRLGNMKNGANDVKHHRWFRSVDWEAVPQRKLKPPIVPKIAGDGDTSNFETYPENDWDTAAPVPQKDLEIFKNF
# [19] = molecular target: T7, cAMP-dependent protein kinase catalytic subunit PRKX (Homo sapiens); settings: at 1 µM
# [20] = molecular target: Rho-associated protein kinase 1 (Homo sapiens) (UniProt Q13464); settings: at 0.1 µM;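 note: values are mean percent inhibition of ROCK1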
# Rho-associated protein kinase 1 (Homo sapiens), sequence (Q13464 2-1354 limits assumed): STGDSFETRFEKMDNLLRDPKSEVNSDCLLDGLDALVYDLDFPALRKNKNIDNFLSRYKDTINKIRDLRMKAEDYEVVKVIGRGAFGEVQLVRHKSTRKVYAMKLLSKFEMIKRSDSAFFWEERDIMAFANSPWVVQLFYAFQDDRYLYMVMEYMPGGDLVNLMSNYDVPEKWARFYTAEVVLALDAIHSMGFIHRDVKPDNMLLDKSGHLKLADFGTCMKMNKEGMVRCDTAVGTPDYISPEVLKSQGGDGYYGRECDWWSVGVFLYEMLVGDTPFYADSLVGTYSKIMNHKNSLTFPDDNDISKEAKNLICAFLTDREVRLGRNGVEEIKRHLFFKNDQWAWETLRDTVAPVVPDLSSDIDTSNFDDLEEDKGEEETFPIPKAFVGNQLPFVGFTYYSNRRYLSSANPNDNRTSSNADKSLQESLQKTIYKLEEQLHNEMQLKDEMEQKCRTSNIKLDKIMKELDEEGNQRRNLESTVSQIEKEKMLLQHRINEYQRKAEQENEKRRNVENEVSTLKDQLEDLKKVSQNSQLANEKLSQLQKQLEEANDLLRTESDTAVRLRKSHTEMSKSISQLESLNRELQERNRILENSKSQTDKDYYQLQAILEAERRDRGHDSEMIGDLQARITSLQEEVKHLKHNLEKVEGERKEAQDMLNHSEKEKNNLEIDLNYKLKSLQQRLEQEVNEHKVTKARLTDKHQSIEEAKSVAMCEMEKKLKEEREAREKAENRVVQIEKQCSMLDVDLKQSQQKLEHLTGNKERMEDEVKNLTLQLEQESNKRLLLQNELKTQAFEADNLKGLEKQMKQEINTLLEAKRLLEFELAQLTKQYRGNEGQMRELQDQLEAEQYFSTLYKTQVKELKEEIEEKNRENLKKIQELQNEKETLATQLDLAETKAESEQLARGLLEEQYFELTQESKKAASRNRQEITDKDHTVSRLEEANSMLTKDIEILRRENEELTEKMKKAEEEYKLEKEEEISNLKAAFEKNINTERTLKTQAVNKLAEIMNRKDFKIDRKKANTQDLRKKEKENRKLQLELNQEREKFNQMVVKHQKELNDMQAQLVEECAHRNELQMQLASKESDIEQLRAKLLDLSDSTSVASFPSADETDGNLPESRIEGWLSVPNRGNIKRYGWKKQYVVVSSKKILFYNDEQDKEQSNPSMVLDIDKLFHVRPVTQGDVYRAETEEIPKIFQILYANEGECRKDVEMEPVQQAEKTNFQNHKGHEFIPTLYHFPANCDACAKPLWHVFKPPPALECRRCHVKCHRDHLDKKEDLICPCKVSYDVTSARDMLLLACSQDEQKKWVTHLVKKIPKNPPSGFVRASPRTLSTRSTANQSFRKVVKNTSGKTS
# Protein kinase C beta type (Homo sapiens), sequence (P05771 2-671 limits assumed): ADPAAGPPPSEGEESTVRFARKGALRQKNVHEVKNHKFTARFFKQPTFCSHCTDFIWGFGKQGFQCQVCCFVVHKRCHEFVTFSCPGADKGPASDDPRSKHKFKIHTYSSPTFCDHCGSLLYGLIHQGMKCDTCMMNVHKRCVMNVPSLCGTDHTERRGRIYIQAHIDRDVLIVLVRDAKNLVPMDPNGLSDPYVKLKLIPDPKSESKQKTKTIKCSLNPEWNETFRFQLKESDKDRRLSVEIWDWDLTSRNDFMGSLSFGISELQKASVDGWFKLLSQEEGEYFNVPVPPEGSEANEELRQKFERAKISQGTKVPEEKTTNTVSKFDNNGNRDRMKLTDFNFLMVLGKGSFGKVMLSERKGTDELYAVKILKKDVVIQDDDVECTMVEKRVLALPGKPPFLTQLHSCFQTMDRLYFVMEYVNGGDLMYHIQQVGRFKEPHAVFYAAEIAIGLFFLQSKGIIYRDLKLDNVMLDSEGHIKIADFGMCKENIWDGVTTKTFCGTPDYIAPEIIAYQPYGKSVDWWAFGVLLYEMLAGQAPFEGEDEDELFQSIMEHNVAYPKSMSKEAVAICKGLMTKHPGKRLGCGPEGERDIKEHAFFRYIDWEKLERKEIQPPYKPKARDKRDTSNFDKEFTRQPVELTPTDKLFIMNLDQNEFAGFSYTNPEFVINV
# Protein kinase C theta type (Homo sapiens), sequence (Q04759 whole entry, looked up): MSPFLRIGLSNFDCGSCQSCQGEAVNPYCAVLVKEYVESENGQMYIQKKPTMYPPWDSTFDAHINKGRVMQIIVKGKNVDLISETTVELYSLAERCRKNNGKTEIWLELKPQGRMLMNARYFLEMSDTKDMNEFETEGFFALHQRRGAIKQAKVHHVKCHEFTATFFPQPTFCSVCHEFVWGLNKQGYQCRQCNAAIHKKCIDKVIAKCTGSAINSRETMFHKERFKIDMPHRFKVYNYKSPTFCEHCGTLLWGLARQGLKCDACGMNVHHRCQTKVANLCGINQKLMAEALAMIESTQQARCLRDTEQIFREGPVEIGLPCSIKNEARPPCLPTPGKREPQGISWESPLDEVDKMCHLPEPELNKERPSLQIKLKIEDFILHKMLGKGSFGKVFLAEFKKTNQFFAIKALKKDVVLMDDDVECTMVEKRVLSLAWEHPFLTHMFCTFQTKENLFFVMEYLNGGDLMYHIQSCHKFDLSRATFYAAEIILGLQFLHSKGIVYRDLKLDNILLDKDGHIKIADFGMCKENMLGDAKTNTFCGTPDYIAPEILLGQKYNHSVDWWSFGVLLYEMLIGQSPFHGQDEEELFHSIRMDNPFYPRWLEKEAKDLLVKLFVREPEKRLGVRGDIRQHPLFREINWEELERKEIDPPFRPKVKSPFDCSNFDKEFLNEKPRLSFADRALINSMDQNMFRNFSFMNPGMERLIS
smiles,measurement,setting,value
C[C@@H](Oc1cc(-n2cnc3ccc(OC4CCN(C)CC4)cc32)sc1C(N)=O)c1ccccc1Cl,inhibition,[1],4.97%
same,inhibition,[2],1.12%
same,inhibition,[3],2.89%
same,inhibition,[4],3.08%
same,inhibition,[5],9.67%
same,inhibition,[6],1.56%
same,inhibition,[7],8.48%
same,inhibition,[8],0.52%
same,inhibition,[9],3.79%
same,inhibition,[10],0.7%
same,inhibition,[11],1.06%
same,inhibition,[12],0.8%
same,inhibition,[13],3.55%
same,inhibition,[14],3.98%
same,inhibition,[15],4.08%
same,inhibition,[16],1.43%
same,inhibition,[17],4.43%
same,inhibition,[18],2.2%
same,inhibition,[19],-1.84%
same,inhibition,[20],1.76%

# Reference: ChEMBL document CHEMBL1961873, “Compounds: GSK PKIS; Assays: Nanosyn kinase panel” (2012)
